Data from PubChem BioAssay AID1159580 (chemical genetic matrix, 2015).
In all, about 5,500 compounds went through this assay and about 2,000 (36%) were called active. Not shown: some 18% with an inconclusive outcome. No stated cut-off is given here; in the data, active means normalized growth mostly below about 0.91 (no sharp cut-off); inconclusive means no clear call, values can overlap the other calls; inactive means mostly above about 0.92. This is one part of the list.

Test: chemical genetic growth profiling, strain panel (AID 1159580);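 further: tested at 20 µM; growth read once vehicle control cultures reached saturation at 30 °C; 1 = growth at the plate median or of vehicle wells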
Details: growth OD
[1] = S. cerevisiae deletion strains, locus YAL013W, strain DEP1, stronger effect = lower value
[2] = S. cerevisiae deletion strains, locus YGR078C, strain PAC10, stronger effect = lower value
[3] = S. cerevisiae deletion strains, locus YJR075W, strain HOC1, stronger effect = lower value
[4] = S. cerevisiae deletion strains, locus YMR307W, strain GAS1, stronger effect = lower value
[5] = S. cerevisiae deletion strains, locus YNL322C, strain KRE1, stronger effect = lower value
[6] = S. cerevisiae deletion strains, locus YPL055C, strain LGE1, stronger effect = lower value
[7] = S. cerevisiae deletion strains, locus YBR229C, strain ROT2, stronger effect = lower value
[8] = S. cerevisiae deletion strains, locus YDL101C, strain DUN1, stronger effect = lower value
[9] = S. cerevisiae deletion strains, locus YDR150W, strain NUM1, stronger effect = lower value
[10] = S. cerevisiae deletion strains, locus YEL061C, strain CIN8, stronger effect = lower value
[11] = S. cerevisiae deletion strains, locus YHR030C, strain SLT2, stronger effect = lower value
[12] = S. cerevisiae deletion strains, locus YHR087W, strain rtc3, stronger effect = lower value
[13] = S. cerevisiae deletion strains, locus YJR043C, strain POL32, stronger effect = lower value
[14] = S. cerevisiae deletion strains, locus YLR039C, strain RIC1, stronger effect = lower value
[15] = S. cerevisiae deletion strains, locus YLR058C, strain SHM2 (second series), stronger effect = lower value
[16] = S. cerevisiae deletion strains, locus YLR085C, strain ARP6, stronger effect = lower value
[17] = S. cerevisiae deletion strains, locus YLR262C, strain YPT6, stronger effect = lower value
[18] = S. cerevisiae deletion strains, locus YML094W, strain GIM5, stronger effect = lower value
[19] = S. cerevisiae deletion strains, locus YMR219W, strain ESC1, stronger effect = lower value
[20] = S. cerevisiae deletion strains, locus YMR263W, strain SAP30, stronger effect = lower value
[21] = S. cerevisiae deletion strains, locus YNL153C, strain GIM3, stronger effect = lower value
[22] = S. cerevisiae deletion strains, locus YNL298W, strain CLA4 (second series), stronger effect = lower value
[23] = S. cerevisiae deletion strains, locus YNR030W, strain Alg12, stronger effect = lower value
[24] = S. cerevisiae deletion strains, locus YPL241C, strain CIN2, stronger effect = lower value
[25] = S. cerevisiae deletion strains, locus YPR135W, strain CTF4, stronger effect = lower value
[26] = S. cerevisiae deletion strains, locus YDL134C, strain PPH21, stronger effect = lower value
[27] = S. cerevisiae deletion strains, locus YHR079C, strain IRE1, stronger effect = lower value
[28] = S. cerevisiae deletion strains, locus YJL095W, strain BCK1, stronger effect = lower value
[29] = S. cerevisiae deletion strains, locus YJR066W, strain TOR1, stronger effect = lower value
[30] = S. cerevisiae deletion strains, locus YLR113W, strain HOG1, stronger effect = lower value
[31] = S. cerevisiae deletion strains, locus YNL183C, strain NPR1, stronger effect = lower value
[32] = S. cerevisiae deletion strains, locus YOR231W, strain MKK1, stronger effect = lower value
[33] = S. cerevisiae deletion strains, locus YPL256C, strain CLN2, stronger effect = lower value

Measured: normalized growth

CCNC(=O)C1OC(n2cnc3c(NCc4ccccc4)ncnc32)C(O)C1O (centres undefined)
inactive: [1] 0.989 | S. cerevisiae deletion strains, locus YAL040C, strain CLN3, stronger effect = lower value 0.987 | S. cerevisiae deletion strains, locus YCL061C, strain MRC1 (second series), stronger effect = lower value 1.01 | S. cerevisiae deletion strains, locus YDR363W, strain ESC2, stronger effect = lower value 0.958 | S. cerevisiae deletion strains, locus YER002W, strain NOP16, stronger effect = lower value 1.01 | [2] 0.979 | [3] 1 | [4] 1 | S. cerevisiae deletion strains, locus YNL128W, strain TEP1, stronger effect = lower value 0.959 | S. cerevisiae deletion strains, locus YNL175C, strain NOP13, stronger effect = lower value 0.967 | S. cerevisiae deletion strains, locus YNL197C, strain WHI3, stronger effect = lower value 0.95 | S. cerevisiae deletion strains, locus YNL224C, strain SQS1, stronger effect = lower value 0.984 | [5] 0.99 | S. cerevisiae deletion strains, locus YOR083W, strain WHI5 (second series), stronger effect = lower value 0.956 | [6] 1

Cc1noc(C)c1NC(N)=O
inactive: [1] 0.994 | [7] 0.989 | [8] 0.974 | [9] 0.979 | [10] 0.981 | [2] 0.983 | S. cerevisiae deletion strains, locus YGR229C, strain SMI1, stronger effect = lower value 1.03 | [11] 1.04 | [12] 0.968 | S. cerevisiae deletion strains, locus YJL187C, strain SWE1, stronger effect = lower value 0.998 | [13] 0.995 | [3] 1.04 | S. cerevisiae deletion strains, locus YKL190W, strain CNB1, stronger effect = lower value 1.01 | [14] 0.97 | [15] 0.992 | [16] 1.01 | [17] 0.997 | [18] 0.952 | [19] 0.993 | [20] 1.03 | [4] 1.21 | [21] 0.999 | [22] 0.978 | [5] 0.987 | [23] 0.987 | S. cerevisiae deletion strains, locus YOL006C, strain TOP1, stronger effect = lower value 1.04 | [6] 0.975 | [24] 0.986 | [25] 0.898

Cc1noc(N)c1C(N)=S
active: [24] 1.17 [resistant]
inactive: [1] 0.986 | [7] 1 | [8] 1.02 | [26] 0.993 | [9] 1 | [10] 1 | [2] 1.02 | [11] 1.05 | [12] 1 | [13] 1.01 | [3] 1.05 | [14] 1.05 | [15] 1 | [16] 1.17 | [17] 1.01 | [18] 0.99 | [19] 1.01 | [20] 1 | [21] 1.01 | [22] 1.03 | [5] 0.998 | [23] 0.995 | [6] 1.01 | [25] 0.982 | S. cerevisiae strains, strain wild type, stronger effect = lower value 0.986

OC1CCN(c2cc(C(F)(F)F)nc3cc(Cl)cc(Cl)c23)CC1
inactive: S. cerevisiae deletion strains, locus YAR019C, strain CDC15, stronger effect = lower value 0.982 | S. cerevisiae deletion strains, locus YBL105C, strain PKC1, stronger effect = lower value 0.984 | S. cerevisiae deletion strains, locus YBR135W, strain CKS1, stronger effect = lower value 0.978 | S. cerevisiae deletion strains, locus YBR136W, strain MEC1, stronger effect = lower value 0.978 | S. cerevisiae deletion strains, locus YBR160W, strain CDC28, stronger effect = lower value 0.973 | S. cerevisiae deletion strains, locus YDL017W, strain CDC7, stronger effect = lower value 0.977 | S. cerevisiae deletion strains, locus YDL028C, strain MPS1, stronger effect = lower value 0.982 | [8] 0.976 | S. cerevisiae deletion strains, locus YDL108W, strain KIN28, stronger effect = lower value 0.979 | S. cerevisiae deletion strains, locus YDL132W, strain cdc53, stronger effect = lower value 0.969 | S. cerevisiae deletion strains, locus YDL214C, strain PRR2, stronger effect = lower value 0.98 | S. cerevisiae deletion strains, locus YDR052C, strain DBF4, stronger effect = lower value 0.989 | S. cerevisiae deletion strains, locus YDR054C, strain cdc34, stronger effect = lower value 0.969 | S. cerevisiae deletion strains, locus YDR226W, strain ADK1, stronger effect = lower value 0.973 | S. cerevisiae deletion strains, locus YDR477W, strain SNF1, stronger effect = lower value 0.913 | S. cerevisiae deletion strains, locus YER123W, strain YCK3, stronger effect = lower value 0.965 | S. cerevisiae deletion strains, locus YER133W, strain GLC7, stronger effect = lower value 0.971 | S. cerevisiae deletion strains, locus YFL009W, strain cdc4, stronger effect = lower value 0.986 | S. cerevisiae deletion strains, locus YFL029C, strain CAK1, stronger effect = lower value 0.984 | S. cerevisiae deletion strains, locus YFR003C, strain YPI1, stronger effect = lower value 0.978 | S. cerevisiae deletion strains, locus YFR019W, strain FAB1, stronger effect = lower value 1 | S. cerevisiae deletion strains, locus YFR028C, strain CDC14, stronger effect = lower value 0.979 | S. cerevisiae deletion strains, locus YGR040W, strain KSS1, stronger effect = lower value 0.921 | S. cerevisiae deletion strains, locus YGR052W, strain FMP48, stronger effect = lower value 1.1 | S. cerevisiae deletion strains, locus YGR092W, strain DBF2, stronger effect = lower value 0.994 | [27] 0.979 | S. cerevisiae deletion strains, locus YHR082C, strain KSP1, stronger effect = lower value 1.06 | S. cerevisiae deletion strains, locus YHR205W, strain SCH9, stronger effect = lower value 0.975 | S. cerevisiae deletion strains, locus YIL147C, strain SLN1, stronger effect = lower value 0.976 | [28] 0.887 | S. cerevisiae deletion strains, locus YJL128C, strain PBS2, stronger effect = lower value 0.989 | S. cerevisiae deletion strains, locus YJL157C, strain FAR1, stronger effect = lower value 0.972 | S. cerevisiae deletion strains, locus YJR016C, strain ILV3, stronger effect = lower value 0.984 | S. cerevisiae deletion strains, locus YJR066W, strain TOR1 (second series), stronger effect = lower value 0.963 | [29] 0.938 | S. cerevisiae deletion strains, locus YKL048C, strain ELM1, stronger effect = lower value 0.979 | S. cerevisiae deletion strains, locus YKL067W, strain YNK1, stronger effect = lower value 0.977 | S. cerevisiae deletion strains, locus YKL101W, strain HSL1, stronger effect = lower value 0.984 | S. cerevisiae deletion strains, locus YKL193C, strain SDS22, stronger effect = lower value 0.969 | S. cerevisiae deletion strains, locus YKL203C, strain TOR2, stronger effect = lower value 0.987 | [30] 0.951 | S. cerevisiae deletion strains, locus YLR133W, strain CKI1, stronger effect = lower value 0.976 | S. cerevisiae deletion strains, locus YLR403W, strain SFP1, stronger effect = lower value 0.992 | S. cerevisiae deletion strains, locus YML070W, strain DAK1, stronger effect = lower value 0.969 | S. cerevisiae deletion strains, locus YMR001C, strain CDC5, stronger effect = lower value 0.971 | S. cerevisiae deletion strains, locus YMR205C, strain PFK2 (second series), stronger effect = lower value 0.975 | S. cerevisiae deletion strains, locus YMR277W, strain FCP1, stronger effect = lower value 0.97 | S. cerevisiae deletion strains, locus YNL006W, strain LST8, stronger effect = lower value 0.968 | S. cerevisiae deletion strains, locus YNL020C, strain ARK1, stronger effect = lower value 0.972 | S. cerevisiae deletion strains, locus YNL161W, strain CBK1, stronger effect = lower value 0.975 | [31] 0.971 | S. cerevisiae deletion strains, locus YNL207W, strain RIO2, stronger effect = lower value 0.979 | S. cerevisiae deletion strains, locus YNL222W, strain SSU72, stronger effect = lower value 0.98 | S. cerevisiae deletion strains, locus YNL307C, strain MCK1 (second series), stronger effect = lower value 0.962 | S. cerevisiae deletion strains, locus YOL078W, strain AVO1, stronger effect = lower value 0.98 | S. cerevisiae deletion strains, locus YOL136C, strain PFK27, stronger effect = lower value 0.981 | S. cerevisiae deletion strains, locus YOR061W, strain CKA2, stronger effect = lower value 0.964 | S. cerevisiae deletion strains, locus YOR119C, strain RIO1, stronger effect = lower value 1.01 | [32] 0.946 | S. cerevisiae deletion strains, locus YOR329C, strain SCD5, stronger effect = lower value 0.986 | S. cerevisiae deletion strains, locus YPL031C, strain PHO85, stronger effect = lower value 0.908 | S. cerevisiae deletion strains, locus YPL153C, strain RAD53, stronger effect = lower value 0.937 | S. cerevisiae deletion strains, locus YPL204W, strain HRR25, stronger effect = lower value 0.938 | S. cerevisiae deletion strains, locus YPL209C, strain IPL1, stronger effect = lower value 0.971 | [33] 0.947 | S. cerevisiae deletion strains, locus YPR025C, strain CCL1, stronger effect = lower value 0.969 | S. cerevisiae deletion strains, locus YPR106W, strain ISR1, stronger effect = lower value 0.991 | S. cerevisiae deletion strains, locus YPR111W, strain DBF20, stronger effect = lower value 0.985 | S. cerevisiae deletion strains, strain NNK1, stronger effect = lower value 1 | S. cerevisiae deletion strains, strain TSCII, stronger effect = lower value 0.97
active: [11] 0.793

CC(=O)Nc1c(I)c(NC(C)=O)c(I)c(C(=O)O)c1I
inactive: [11] 0.975 | [27] 1 | [28] 0.989 | [29] 0.932 | [30] 0.977 | [31] 0.941 | [32] 0.99 | [33] 0.974

CC(=O)Nc1c(C)c(C)c(C)c(C)c1NC(C)=O
active: [24] 1.15 [resistant]
inactive: [1] 1.01 | [7] 1.01 | [8] 1 | [26] 1 | [9] 0.989 | [10] 1.02 | [2] 0.994 | [11] 1.14 | [12] 0.997 | [13] 1.01 | [3] 0.988 | [14] 1.04 | [15] 1.02 | [16] 1.07 | [17] 1.02 | [18] 1.04 | [19] 1.02 | [20] 1.01 | [21] 0.995 | [22] 1.06 | [5] 1.01 | [23] 1.03 | [6] 1.03 | [25] 1.09
